Bioassay records (PubChem BioAssay)
Only some compounds are listed: those with a hit (about 19% of all), similar ones and a draw of the others.
HT1080-NT tox = kills 2HG-producing HT-1080-NT fibrosarcoma cells; actives 1.6% (n = 360,000); HT-1080-NT fibrosarcoma viability, CellTiter-Glo ATP luminescence, 48 h; Potency, µM (doses to about 46.1 µM), without a hit: at the highest dose activity, negative = less viability, actives largely listed as cytotoxic;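 also: NT is the 2HG producing partner of a matched IDH1 knockdown line; 0% = DMSO-treated cells and -100% = media-only wells without cells; nearly all actives have a fitted effect of over 55% in size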
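Luminescent CellTiter-Glo readout after 48 hours of compound exposure at 37 degrees C defined viability of HT-1080-NT cells. Activity was normalized to DMSO wells and cell-free media wells; concentration-response curves were fitted and assigned curve classes.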
HT1080 IDH1KD tx = HT-1080 IDH1 knockdown cell toxicity (counter line) | HT-1080 IDH1 knockdown viability, ATP luminescence, 48 h | Potency, µM (top dose mostly 46.1 µM), for the others: at the highest dose activity, negative = toxicity, most hits filed as cytotoxic | actives 2% (n = 360,000) | AID 686971;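 also: 0% = DMSO wells and -100% = cell-free medium wells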
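Luminescent ATP read-out (CellTiter-Glo, 10 min at room temperature) after 48 h compound exposure at 37 °C gave viability of IDH1-knockdown HT-1080 cells. Activity was normalised to DMSO and cell-free wells, then fitted as concentration-response curves.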
TDP1 cell CPT = DT40-hTDP1 cell growth loss with CPT | AID 686979 | actives 12% (n = 420,000) | chicken DT40 Tdp1-/-;hTDP1 cells + 20 nM CPT, ATP luminescence, 48 h | Potency, µM (series often up to 46.2 µM), inactives show top-dose activity change, negative = growth inhibition, actives largely listed as inhibitors; also: nearly all actives have a fitted effect of over 55% in size
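Cell growth measured by CellTiter-Glo luminescence after a minimum 48 h, 37 C compound exposure with 20 nM CPT in Tdp1-knockout DT40 cells stably expressing hTDP1, seeded 400/well; qHTS titration format.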
KB-3-1 tox = kills parental KB-3-1 adenocarcinoma cells. AID 1347075. KB-3-1 viability, CellTiter-Glo ATP luminescence, 72 h. actives 1.4% (n = 400,000). Potency, µM (top dose mostly 46.1 µM), usual class: cytotoxic; also: nearly all actives have a fitted effect of over 60% in size
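Using CellTiter-Glo luminescence, growth of non-resistant KB-3-1 adenocarcinoma cells is assessed 72 h after pin-tool compound addition at 37 °C. Normalized responses across the concentration series yield fitted curves.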
TDP1 cell noCPT = qHTS for Inhibitors of human tyrosyl-DNA phosphodiesterase 1 (TDP1): qHTS in cells in absence of CPT. actives 15% (n = 420,000). Potency, µM (titrated, usually from 46.2 µM), without a hit: at the top dose activity change, negative = growth inhibition, hits mostly inhibitors. DT40 Tdp1-/- hTDP1 cells, no CPT, ATP luminescence, 48 h. AID 686978, 2013; also: nearly all actives have a fitted effect of over 55% in size
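Cells were dispensed at 400 per well, compounds added by pin tool, plates incubated ≥48 hr at 37 °C, then CellTiter-Glo added for 30 min at room temperature before luminescence reading. Line: DT40 Tdp1-/- complemented with hTDP1; camptothecin omitted.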
KB-V1 MDR tox = kills drug-selected multidrug resistant KB-V1 cells; AID 1347076; Potency, µM (series often up to 46.1 µM), usual class: cytotoxic; actives 3.4% (n = 400,000); KB-V1 MDR cells viability, CellTiter-Glo, 72 h; also: nearly all actives have a fitted effect of over 60% in size
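Cytotoxicity toward P-gp-expressing KB-V1 cells was determined as loss of CellTiter-Glo luminescence after 72 h at 37 degrees C. Compounds were tested in quantitative HTS format across a concentration range, with curves fitted to normalized data.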
Active calls of the source: *; i = inactive; ? = inconclusive; . = no result shown; [ ] = dose if it differs, or a comment. Calls follow the shape of the dose curve; as a rule, active = well fitted curve in the direction sought with a large enough effect; inconclusive = small, poorly fitted or top-dose-only effect, or another doubt; inactive = no such curve, though single readings can be large; an effect the other way counts as inactive or inconclusive. Unless noted, % is scaled to controls: 0 for no effect and ±100 for the full control effect; potency is read from the fitted curve at half-maximal effect.

SMILES	HT1080-NT tox	HT1080 IDH1KD tx	TDP1 cell CPT	KB-3-1 tox	TDP1 cell noCPT	KB-V1 MDR tox
Cc1cccc(N2CCN(C3C(=O)Nc4ccccc4-n4nnnc43)CC2)c1C (configuration not stated)	?	10µM*	12µM*	?	7.3µM*	?
Cn1c(SCC(=O)N2CCOCC2)nc2sc3c(c2c1=O)CCCC3	1%	-5%	9.2µM*	i	23µM*	?
COc1ccccc1CNC(=O)CCc1c(C)c2cc3c(C)coc3cc2oc1=O	.	.	?	i	?	i
COCCNc1nc2cc(-c3ccc(F)cc3)sc2c(=O)n1C	-4%	0%	1%	i	-5%	?
Clc1ccccc1NN(Cc1ccccn1)c1ccccc1Cl	-1%	-7%	?	i	23µM*	i
COc1ccc(Cc2noc(CN3CCN(C4CCc5ccccc5C4)CC3)n2)cc1OC (configuration not stated)	-13%	?	?	i	21µM*	i
Cn1c2ccccc2c2cc(/C=N/NC(=O)c3ccc(N)cc3)ccc21	?	?	?	?	18µM*	i
CCCN1CCN(CCCNC(=O)Cn2c(-c3cccs3)cc3ccccc32)CC1	.	.	?	?	?	i
COc1ccc(C(=O)Nc2ccc3c(c2)CCCN3C(=O)c2cccs2)c(OC)c1	-13%	-16%	8.2µM*	?	12µM*	?
O=C(Nc1ccc(F)c(Cl)c1)C1CCN(c2ncnc3c2nc2n3CCCCC2)CC1	0%	6%	?	i	18µM*	?
CCC(C)(C)OC(=O)N[C@@H](Cc1c[nH]c2ccccc12)C(=O)N[C@@H](CCSC)C(=O)N[C@@H](CC(=O)O)C(=O)N[C@@H](Cc1ccccc1)C(N)=O	.	.	-6%	.	-23%	.
COc1ccccc1/C=C/C=N/n1c(-c2ccccc2)n[nH]c1=S	1%	-3%	?	i	21µM*	i
Cc1cccc(C(=O)Nc2ccccc2OCc2cc(=O)n3cc(C)ccc3n2)c1	.	.	?	i	?	i
C=C(C)Cn1c(CCn2c3ccccc3c3ccccc32)n[nH]c1=S	-2%	-24%	9.2µM*	i	5.8µM*	i
COc1cc(Cl)c(C)cc1NC(=O)c1nn(-c2ccc(C)cc2)c(=O)n(C)c1=O	.	.	-18%	i	-5%	i
Cc1c(CC(=O)NCCc2ccccc2)c(=O)oc2c(C)c3occ(C(C)(C)C)c3cc12	.	.	16µM*	.	18µM*	.
CC1=CC(=C(C#N)C#N)C=C(C)N1Cc1ccccc1	15%	9%	24%	i	-17%	i
CC1CCN(c2nc(-c3ccc(Br)cc3)nc3ccccc23)CC1	.	.	?	i	?	i
CCn1c(SCC(=O)NCCc2ccccc2)nc2c([nH]c3ccccc32)c1=O	?	?	-15%	i	-5%	i
CC(=O)Nc1cccc(-c2cc(N3CCN(CCO)CC3)n3nccc3n2)c1	2%	8%	-11%	i	-2%	i
COc1cccc(NC(=O)CCNS(=O)(=O)c2ccc3c(c2)CCCC(=O)N3)c1	.	.	2%	i	-14%	?
CCCCc1nn2c(=O)cc(COC(=O)c3cccc(NC(=O)CCc4ccccc4)c3)nc2s1	.	.	-10%	i	-9%	i
COCCN1C(=O)COc2ccccc2C1C(=O)NC1CCCCC1 (configuration not stated)	19%	6%	-3%	i	-25%	i
CCCC1OC23CCCCC2C(C#N)(C(=N)O3)C1(C#N)C#N (configuration not stated)	9%	2%	7.3µM*	i	16µM*	i
COc1ccccc1NC(=O)C(=O)/C=C(\O)c1ccccc1	-6%	10%	15µM*	i	15µM*	18µM*
SMILES	HT1080-NT tox	HT1080 IDH1KD tx	TDP1 cell CPT	KB-3-1 tox	TDP1 cell noCPT	KB-V1 MDR tox
CCN(C(=S)Nc1ccccc1F)C1CCCCC1	5%	5%	?	i	23µM*	i
Cc1ccc(C(=O)NC(C)c2nnc(SCC(=O)NC3CCCC3)n2C)cc1 (configuration not stated)	1%	4%	-2%	.	21%	.
Cc1ccc(-n2ncc3c(=O)n(-c4ccc(C)c(C)c4)c(C)nc32)cc1	2%	0%	?	i	18µM*	i
CC(=O)c1ccc(N2CCN(c3ncnc4c3cnn4C)CC2)cc1	.	.	?	i	8.2µM*	i
OC(c1ccc2c(c1)OCO2)c1ncc(-c2ccc(Cl)cc2)[nH]1 (configuration not stated)	-16%	-21%	?	i	?	i
Cc1cc(N2CCN(c3ccccc3)CC2)n2cc(-c3ccccc3)nc2n1	2%	3%	?	i	10µM*	?
COc1ccc(NC(=O)CSc2ncccc2C(=O)OC(C)C)cc1OC	?	-15%	12µM*	i	12µM*	i
C(=NN=C(NN=Cc1cccs1)NN=Cc1cccs1)c1cccs1	?	-26%	5.2µM*	?	2.9µM*	?
COc1ccccc1NC(=O)N(Cc1ccc2c(c1)OCO2)Cc1nc2ccccc2c(=O)[nH]1	7%	12%	18µM*	i	13µM*	i
O=C(Nc1ccc(N2CCN(C(=O)c3cccs3)CC2)cc1)c1ccccc1Cl	?	9.2µM*	15µM*	16µM*	12µM*	?
CC(C)NC(=S)NN=C1c2ccccc2-c2ccccc21	-2%	6%	23µM*	i	7.3µM*	?
CCCCN(C)c1c(C)nc2ccc(C(=O)N(CC)CCN(C)C)cn12	3%	8%	-19%	i	-1%	i
Cc1ccc(NC(=O)C2(C)CCN2C(=O)Cc2ccc(C(C)C)cc2)cc1 (configuration not stated)	?	?	?	?	23µM*	?
COc1ccc(C(=O)NC(=O)COC(=O)CCS(=O)(=O)c2ccc(C)cc2)cc1	0%	12%	-5%	i	6%	i
CCOC(=O)c1ccc(NC(=O)CCn2c(=O)c3cccn3c3ccccc32)cc1	.	.	?	.	-13%	.
